# Measured values: PubChem BioAssay (NCATS)
# Where “and” joins values, the source holds several entries; their conditions need not be identical. Identical values can stand only once. Records with an inconclusive call do not appear. Entries that show only a call come without a potency. A number with no mark means an inactive call. Calls of active or inactive are those of the source. Calls follow the shape of the dose curve; as a rule, active = well fitted curve in the direction sought with a large enough effect; inconclusive = small, poorly fitted or top-dose-only effect, or another doubt; inactive = no such curve, though single readings can be large; an effect the other way counts as inactive or inconclusive.
# Assays:
# [1] = P-glycoprotein substrates identified in KB-3-1 adenocarcinoma cell line, qHTS therapeutic library screen (AID 1346986); also: nearly all actives have a fitted effect of over 60% in size;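 also: potency is for cytotoxicity meaning loss of cell viability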
# Outline: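 KB-3-1 parental cells and P-gp-overexpressing KB-8-5-11 (colchicine omitted during assay) plated at 500 cells/well, dosed in dose-response, incubated 72 h at 37 degree C. CellTiter-Glo luminescence read; KB-8-5-11 also tested with tariquidar.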
# [2] = P-glycoprotein substrates identified in KB-8-5-11 adenocarcinoma cell line, qHTS therapeutic library screen (AID 1346987); also: nearly all actives have a fitted effect of over 65% in size; as to activity change, negative = cytotoxicity: series mostly up to about 44 µM
# Outline: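 P-gp-mediated resistance screen: KB-8-5-11 cells treated 72 h with compounds in dose-response. CellTiter-Glo viability.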
# Potency is read from the fitted curve at half-maximal effect.
compound,measurement,setting,value
CC(C)C(=O)OC[C@H]1O[C@H](O[C@H]2O[C@H](CO)[C@@H](O)[C@H](O)[C@H]2O)[C@H](O)[C@@H](O)[C@@H]1O,Potency,[1],inactive
same,Potency,[2],inactive
O=C(O)[C@@H]1C[C@H]2C[C@@H](CCc3nn[nH]n3)CC[C@H]2CN1,Potency,[1],inactive
same,Potency,[2],inactive
CC1(C)CC[C@]2(C(=O)O)CC[C@]3(C)C(=CCC4[C@@]5(C)CC[C@H](O[C@@H]6O[C@H](C(=O)O)[C@@H](O[C@@H]7OC[C@@H](O)[C@H](O)[C@H]7O)[C@H](O)[C@H]6O)C(C)(C)C5CC[C@]43C)C2C1O (stereo partly drawn),Potency,[1],inactive
same,Potency,[2],inactive
C=C[C@H]1C(O[C@@H]2O[C@H](CO)[C@@H](O)[C@H](O)[C@H]2O)OC=C2C(=O)N3CCc4c([nH]c5ccccc45)C3CC21 (stereo partly drawn),Potency,[1],inactive
same,Potency,[2],inactive
CC(=O)OCC1(O)CCC2C(COC3OC(CO)C(O)C(O)C3OC(=O)/C=C/c3ccc(O)cc3)=COC(OC(=O)CC(C)C)C21 (stereo not drawn),Potency,[1],inactive
same,Potency,[2],inactive
CC(C)C1=CC2C(CC[C@]2(C)O)[C@](C)(O)CC1 (stereo partly drawn),Potency,[1],inactive
same,Potency,[2],inactive
C[C@@H]1O[C@@H](O[C@H]2[C@@H]3C=CO[C@@H](O[C@@H]4O[C@H](CO)[C@@H](O)[C@H](O)[C@H]4O)[C@@H]3[C@@]3(CO)O[C@@H]23)[C@H](OC(=O)/C=C/c2ccccc2)[C@H](O)[C@H]1O,Potency,[1],inactive
same,Potency,[2],inactive
C=C(C(=O)O)C1CC2=C(C)CCCC2(C)C[C@@H]1O (stereo partly drawn),Potency,[1],inactive
same,Potency,[2],inactive
CC1=C(C(=O)OCc2ccccc2)C(c2ccc(-c3ccccc3)cc2)NC(=O)N1CCCCCC(=O)O (stereo not drawn),Potency,[1],inactive
same,Potency,[2],inactive
C[C@@H]1O[C@@H](O[C@H]2[C@@H](OC(=O)[C@]34CCC(C)(C)CC3C3=CCC5[C@@]6(C)C[C@H](O)[C@H](O[C@@H]7O[C@H](C(=O)O)[C@@H](O)[C@H](O)[C@H]7O)[C@@](C)(C(=O)O)C6CC[C@@]5(C)[C@]3(C)CC4)OC[C@H](O)[C@@H]2O)[C@H](O)[C@H](O)[C@H]1O[C@@H]1OC[C@@H](O)[C@H](O)[C@H]1O (stereo partly drawn),outcome,[1],inactive [at 9.29 µM]
same,"activity change, negative = cytotoxicity",[2],1.24% [at 9.29 µM]
N#C[C@@H]1CCCN1C(=O)CNC12CC3CC(CC(O)(C3)C1)C2,Potency,[1],inactive
same,Potency,[2],inactive
C=C1C(O)CC2C(C(=O)O)=COC(O[C@@H]3O[C@H](COC(=O)/C=C/c4ccc(O)cc4)[C@@H](O)[C@H](O)[C@H]3O)C12 (stereo partly drawn),Potency,[1],inactive
same,Potency,[2],inactive
CC(=O)O[C@@H]1[C@@H](OC(=O)/C=C/c2ccccc2)[C@@H](OC(C)=O)[C@H](O[C@H]2[C@@H]3C=CO[C@@H](O[C@@H]4O[C@H](CO)[C@@H](O)[C@H](O)[C@H]4O)[C@@H]3[C@@]3(CO)O[C@@H]23)O[C@H]1C,Potency,[1],inactive
same,Potency,[2],inactive
CC12CCC3c4ccc(O)cc4CCC3C1CC(OC1OC(C(=O)O)C(O)C(O)C1O)C2O (stereo not drawn),Potency,[1],inactive
same,Potency,[2],inactive
CC1(C)CC[C@]2(C(=O)O)CC[C@]3(C)C(=CCC4[C@@]5(C)C[C@@H](O)[C@H](O)C(C)(C)C5CC[C@]43C)C2C1 (stereo partly drawn),Potency,[1],inactive
same,Potency,[2],inactive
CC1(C)CC2C=C(C(=O)O)C3COC(=O)C(O)(CO)C23C1 (stereo not drawn),Potency,[1],inactive
same,Potency,[2],inactive
CC12CCC(=O)C=C1C(O)CC1C2C(O)CC2(C)C1CC[C@]2(O)C(=O)CO (stereo partly drawn),outcome,[1],inactive [at 9.29 µM]
same,outcome,[2],inactive [at 9.29 µM]
COc1cc2c(cc1O)[C@H](c1ccc(O[C@@H]3O[C@H](CO)[C@@H](O)[C@H](O)[C@H]3O)c(OC)c1)[C@@H](CO)[C@](O)(CO)C2,Potency,[1],inactive
same,Potency,[2],inactive
C=C1CC[C@@H]2[C@@](C)(CO[C@@H]3O[C@H](CO)C(O)[C@H](O)C3O)[C@H](O)CC[C@@]2(C)[C@@H]1CC/C(C)=C/CO (stereo partly drawn),outcome,[1],inactive [at 9.29 µM]
same,"activity change, negative = cytotoxicity",[2],5.95% [at 9.29 µM]
CC(C(O)/C=C/C(C)(C)O)C1CCC2(C)C3C(=O)C=C4C(CCC(O)C4(C)C)C3(C)CCC12C (stereo not drawn),Potency,[1],inactive
same,Potency,[2],inactive
C=CC(C)(C)c1[nH]c2cc3c(cc2c1CC1NC(=O)C2=CCCN2C1=O)C=CC(C)(C)O3 (stereo not drawn),Potency,[1],inactive
same,Potency,[2],inactive
C=C1[C@@H]2CC[C@@H]3[C@@](CCC4C(C(=O)O)(C(=O)O)C[C@@H](O[C@@H]5O[C@H](CO)[C@@H](O)[C@H](O)[C@H]5OC(=O)CC(C)C)C[C@]43C)(C2)[C@H]1O (stereo partly drawn),Potency,[1],inactive
same,Potency,[2],inactive
OC[C@H]1O[C@@H](OCCc2ccccc2)[C@H](O[C@@H]2OC[C@](O)(CO)[C@H]2O)[C@@H](O)[C@@H]1O,Potency,[1],inactive
same,Potency,[2],inactive
CC1=CC2C(CC1OC1OC(CO)C(O)C(O)C1O)C(C)CC(=O)C2C(C)C (stereo not drawn),Potency,[1],inactive
same,Potency,[2],inactive
COc1cc2occc2c(O[C@@H]2O[C@H](CO)[C@@H](O)[C@H](O)[C@H]2O)c1CCC(=O)O,Potency,[1],inactive
same,Potency,[2],inactive
COC(=O)C1=CO[C@@H](O[C@@H]2O[C@H](CO[C@@H]3O[C@H](COC(=O)/C=C/c4cc(OC)c(O)c(OC)c4)[C@@H](O)[C@H](O)[C@H]3O)[C@@H](O)[C@H](O)[C@H]2O)[C@@H]2C(CO)=CC[C@H]12,Potency,[1],inactive
same,Potency,[2],inactive
C[C@H](N)C(=O)N[C@@H](Cc1ccc(O)cc1)C(=O)N1CCC[C@H]1C(=O)NCC(=O)N[C@@H](CCCCN)C(=O)N[C@@H](Cc1ccccc1)C(N)=O,outcome,[1],inactive [at 9.29 µM]
same,outcome,[2],inactive [at 9.29 µM]
COC(=O)CCSCc1ccc(-c2onc(C)c2NC(=O)OC(C)c2ccccc2Cl)cc1 (stereo not drawn),Potency,[1],inactive
same,Potency,[2],inactive
C=C1C(=O)OC2CC3(C)C(CC12)C(C)=CC(O)C3OC(C)=O (stereo not drawn),Potency,[1],inactive
same,Potency,[2],inactive
CC1(C)C=CN2C(=O)C3=CCCN3C(=O)[C@@H]2C[C@@]12Nc1ccccc1C2=O,Potency,[1],inactive
same,Potency,[2],inactive
COC(=O)C1=CO[C@@H](O[C@@H]2O[C@H](CO)[C@@H](O)[C@H](O)[C@H]2O)[C@H]2[C@@H]1C=C[C@@]21C=C([C@H](C)O)C(=O)O1,Potency,[1],inactive
same,Potency,[2],inactive
CCC[C@@H]1O[C@@H]2C[C@H]3[C@@H]4CCC5=CC(=O)C=C[C@]5(C)[C@H]4[C@@H](O)C[C@]3(C)[C@]2(C(=O)CO)O1,Potency,[1],inactive
same,Potency,[2],inactive
Cc1c(CN2CCN(C(=O)C(C)O)CC2)sc2c(N3CCOCC3)nc(-c3cnc(N)nc3)nc12 (stereo not drawn),Potency,[1],259 nM (active)
same,Potency,[2],0.82 µM (active)
O=C1NC(Cc2c[nH]c3ccccc23)C(=O)NC1Cc1cnc[nH]1 (stereo not drawn),Potency,[1],inactive
same,Potency,[2],inactive
Cn1c2ccc(F)cc2c2c(C(=O)N3CCCC3)cn(-c3ccccc3)c(=O)c21,Potency,[1],inactive
same,Potency,[2],inactive
CC(=O)OC1CC2C3(C)CCC(OC(=O)CC(=O)O)C(C)(C)C3CCC2(C)C2(C)CCC(C3(C)CCC(=O)O3)C12 (stereo not drawn),Potency,[1],inactive
same,Potency,[2],inactive
Cc1noc(=O)c2ccc(NC(=O)C(O)(CC(C)(C)c3cccc4c3OCC4)C(F)(F)F)cc12 (stereo not drawn),Potency,[1],inactive
same,Potency,[2],inactive
O=C(CC1C(=O)Nc2ccccc21)OC[C@H]1O[C@@H](OCCc2ccc(O)cc2)[C@H](O)[C@@H](O)[C@@H]1O (stereo partly drawn),Potency,[1],inactive
same,Potency,[2],inactive
CC1(C)C[C@H](O)C[C@@]2(C)OC(=O)C=C12,Potency,[1],inactive
same,Potency,[2],inactive
C[C@@H](O)[C@H](NC(=O)c1ccc(C#Cc2ccc(CN3CCOCC3)cc2)cc1)C(=O)NO,Potency,[1],inactive
same,Potency,[2],inactive
C=C[C@@]12COC(=O)C(=C)C1[C@@H](O)[C@H](C(=C)C(=O)OC)[C@@H](OC(=O)C(=C)CO)C2 (stereo partly drawn),Potency,[1],inactive
same,Potency,[2],inactive
COc1c2c(c(C)c3c1C(=O)OC3)OC1(C)CC(O)C34OC(OC)(OC3(C)C)C(O)CC4(C)C1C2 (stereo not drawn),Potency,[1],inactive
same,Potency,[2],inactive
C=C1C[C@]23C[C@H]1CC[C@H]2[C@@]1(C)CCC[C@@]2(C)C(=O)O[C@@H]([C@@H]3O)[C@@H]12,Potency,[1],inactive
same,Potency,[2],inactive
O=C(O)/C=C/c1ccc(O)c(O[C@@H]2O[C@H](CO)[C@@H](O)[C@H](O)[C@H]2O)c1,Potency,[1],inactive
same,Potency,[2],inactive
COc1cc2c(cc1OC)CC(=O)N(CCCNC[C@H]1Cc3cc(OC)c(OC)cc31)CC2,Potency,[1],inactive
same,Potency,[2],inactive
CC(C)=CCC/C(C)=C/CO[C@@H]1O[C@H](CO)[C@@H](O)[C@H](O)[C@H]1O,Potency,[1],inactive
same,Potency,[2],inactive
CN[C@H](CC(C)C)C(=O)N[C@H]1C(=O)N[C@@H](CC(N)=O)C(=O)N[C@H]2C(=O)N[C@H]3C(=O)N[C@H](C(=O)N[C@H](C(=O)O)c4cc(O)cc(O)c4-c4cc3ccc4O)[C@H](O[C@H]3C[C@](C)(N)[C@@H](O)[C@H](C)O3)c3ccc(c(Cl)c3)Oc3cc2cc(c3O[C@@H]2O[C@H](CO)[C@@H](O)[C@H](O)[C@H]2O[C@H]2C[C@](C)(NCc3ccc(-c4ccc(Cl)cc4)cc3)[C@@H](O)[C@H](C)O2)Oc2ccc(cc2Cl)[C@H]1O,Potency,[1],inactive
same,Potency,[2],inactive
CC(=O)O[C@H]1[C@@H](O)[C@H](O[C@H]2[C@@H]3C=CO[C@@H](O[C@H]4O[C@@H](CO)[C@H](O)[C@@H](O)[C@@H]4O)[C@@H]3[C@@]3(CO)O[C@@H]23)O[C@@H](C)[C@@H]1OC(=O)/C=C/c1ccccc1,Potency,[1],inactive
same,Potency,[2],inactive
O=C1NC(Cc2c[nH]c3ccccc23)C(=O)NC1Cc1c[nH]c2ccccc12 (stereo not drawn),Potency,[1],inactive
same,Potency,[2],inactive
Nc1ccc(/C=C/C(=O)NCc2cc3cc(-c4ccc(C(=O)N5CCC(F)(F)CC5)cc4)cc(-c4ccc(F)cc4)c3o2)cn1,Potency,[1],517 nM (active)
same,Potency,[2],5.17 µM (active) and 5.8 µM (active)
COc1c2c(c(CO)c3c1C(=O)OC3)OC1(C)CCC3(O)C(C)(C)OC(=O)CCC3(C)C1C2 (stereo not drawn),Potency,[1],inactive
same,Potency,[2],inactive
O=C(c1ccc2nccnc2c1)N1CCCCC1,Potency,[1],inactive
same,Potency,[2],inactive
Nc1nccn2c(C3CCC(C(=O)O)CC3)nc(-c3cc4cccc(Cl)c4[nH]3)c12 (stereo not drawn),Potency,[1],1640 nM (active)
same,Potency,[2],1.46 µM (active)
N#Cc1c(Oc2ccc(F)c(NC(=O)Cc3cccc(C(F)(F)F)c3)c2)ccc2nc(NC(=O)C3CC3)sc12,Potency,[1],6510 nM (active)
same,Potency,[2],7.31 µM (active)
